What was measured:
Assay in all cases: PBM binding z-score (relative to random genomic background probes); higher = stronger binding; sequences stand for … in GC…GCGATTGACAGCGTAGAATGAAGG
[1] = system: FXR:RXRa (NR concentration 270 nM, RXRa partner concentration 90 nM)
Summary of the method: (§1)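 Ligand-free nuclear receptor dimers were bound for 1 h to custom Agilent 4×180K protein-binding microarrays. Detection used antibodies against each partner (one per run). Binding z-scores rest on regression-normalized fluorescence, with random background probes as the reference.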

[2] = system: LXRa:RXRa (NR concentration 270 nM, RXRa partner concentration 90 nM)
Summary of the method: as §1

[3] = system: LXRa homodimer (NR concentration 270 nM)
Summary of the method: as §1

[4] = system: LXRb:RXRa (NR concentration 270 nM, RXRa partner concentration 90 nM)
Summary of the method: as §1

[5] = system: LXRb homodimer (NR concentration 270 nM)
Summary of the method: as §1

[6] = system: PPARa:RXRa (NR concentration 270 nM, RXRa partner concentration 90 nM)
Summary of the method: as §1

[7] = system: PPARg:RXRa (NR concentration 180 nM, RXRa partner concentration 90 nM)
Summary of the method: as §1

[8] = system: PPARg:RXRa 270nM:90nM, anti-RXR (NR concentration 270 nM, RXRa partner concentration 90 nM)
Summary of the method: as §1

[9] = system: PPARg:RXRa 30nM:10nM, anti-RXR (NR concentration 30 nM, RXRa partner concentration 10 nM)
Summary of the method: as §1

[10] = system: PPARg:RXRa 90nM:30nM, anti-RXR (NR concentration 90 nM, RXRa partner concentration 30 nM)
Summary of the method: as §1

[11] = system: PPARg:RXRa DBDmut IVT, anti-RXR (DBD mutation: RXRa K156A/R161A, NR concentration 270 nM, RXRa partner concentration 90 nM)
Summary of the method: as §1

[12] = system: PPARg:RXRa IVT, anti-PPARg (NR concentration 270 nM, RXRa partner concentration 90 nM)
Summary of the method: as §1

[13] = system: PPARg DBDmut:RXRa IVT, anti-PPARg (DBD mutation: PPARg1 K132A/R137A, NR concentration 270 nM, RXRa partner concentration 90 nM)
Summary of the method: as §1

[14] = system: PPARg DBDmut IVT, anti-PPARg (DBD mutation: PPARg1 K132A/R137A, NR concentration 270 nM)
Summary of the method: as §1

[15] = system: PPARg homodimer (NR concentration 180 nM)
Summary of the method: as §1

[16] = system: PXR:RXRa (NR concentration 270 nM, RXRa partner concentration 90 nM)
Summary of the method: as §1

[17] = system: PXR homodimer (NR concentration 270 nM)
Summary of the method: as §1

[18] = system: RARa:RXR (NR concentration 270 nM, RXRa partner concentration 90 nM)
Summary of the method: as §1

[19] = system: RARa homodimer (NR concentration 270 nM)
Summary of the method: as §1

[20] = system: RARb:RXRa (NR concentration 270 nM, RXRa partner concentration 90 nM)
Summary of the method: as §1

Sequence	PBM binding z-score [1]	PBM binding z-score [2]	PBM binding z-score [3]	PBM binding z-score [4]	PBM binding z-score [5]	PBM binding z-score [6]	PBM binding z-score [7]	PBM binding z-score [8]	PBM binding z-score [9]	PBM binding z-score [10]	PBM binding z-score [11]	PBM binding z-score [12]	PBM binding z-score [13]	PBM binding z-score [14]	PBM binding z-score [15]	PBM binding z-score [16]	PBM binding z-score [17]	PBM binding z-score [18]	PBM binding z-score [19]	PBM binding z-score [20]
CCTAGTTGGTCGAGGTCACACACGCTATAGGTAC	4.44	4.08	2.35	3.65	0.632	4.31	2.86	3.39	0.788	2.21	1.44	3.16	1.31	-0.295	3.81	5.08	3.73	5.08	1.8	3.63
TCTAGTTGGACAAAGGTCACACACTCGAAATGCG	5.55	5.75	3.58	5.38	1.83	6.21	9.82	8.72	9.32	9.4	2.65	5.02	0.884	1.01	4.09	5.7	1.81	6.59	2.98	5.11
ATCTGTAGGTTAAGGGTCATTCAGGTTGGTTCGC	5.22	5.26	3.63	4.56	1.72	5.72	9.93	9.03	9.65	10.6	3.99	5.75	1.73	1.69	3.99	5.59	3.35	6.53	2.88	3.77
TCGAGTACGTTAGGGGCATTCAGAATGGCGTCGA	-0.212	-0.0926	-0.859	0.0159	-1.01	0.403	0.0548	0.205	0.448	0.552	0.475	-0.595	-1.29	-1.15	-0.704	1.69	5.78	-0.118	-0.866	0.723
GATACAGGGTCCGCTAGAGGCCAGAGTATGGAAA	-0.588	-0.752	-0.713	-1.11	-1.38	-0.848	0.112	-0.726	-0.417	-1.24	-1.31	-0.762	-1.66	-1.32	-0.788	-0.821	-0.331	-0.782	-1.34	0.181
CGCCCAAGGTCAATGCTAGGTCAGTGAAAGCATT	6.51	5.61	2.46	4.24	0.667	4.93	4.07	4.33	1.03	3.08	2.79	3.47	-0.141	-0.36	5.9	4.68	1.04	6.04	0.81	5.09
TCATATAGGTAAAAGGTGACAGTCGGTGTGGTAA	1.88	1.46	-0.178	1.61	0.00468	5.19	9.43	8.82	8.45	9.66	5.71	5.54	2.29	1.71	1.76	1.36	1.05	2.14	1.41	1.7
